The nature of assay [1]: optical density shifts of acrAB sulA E. coli – strain DRC41, OD650, 48 h, E. coli filamentation inducer project, primary screen (AID 1152).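 Also: E. coli MC1000 strain DRC41 lacking acrAB efflux pump and sulA.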 Particulars: higher = more signal, called active from +8 up or from −8 down.
A short description of assay [2]: probe aLefty1 binding on compound microarray – biochemical, small-molecule microarray, 635/667 nm fluorescence, primary screen (AID 1153).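 Also: score merges spot fluorescence with signal-to-noise ratio from the scanned slide images.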 Particulars: higher = more signal.
Assay [3] is described as follows: plasmodial surface anion channel blockers, osmotic lysis – cell-based, P. falciparum Indochina, OD700, 1 h, primary screen (AID 1154). Particulars: P. falciparum Indochina infected RBC osmotic lysis, higher = more signal, called active from +8 up or from −8 down.
Assay [4] in a line: plasmodial surface anion channel blockers, osmotic lysis – cell-based, P. falciparum Indochina, OD700, 2 h, primary screen (AID 1155).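 Also: lysis reports solute entry through the parasite surface anion channel PSAC.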 Particulars: P. falciparum Indochina infected erythrocytes, higher = more signal, called active from +8 up or from −8 down.
Assay [5] can be described thus: changes in parasitized red cell lysis, either direction – P. falciparum Indochina, OD700, 3 h, PSAC antagonist project, primary screen (AID 1156). Particulars: P. falciparum-infected erythrocytes, osmotic lysis, higher = more signal, called active from +8 up or from −8 down.
A short description of assay [6]: plasmodial surface anion channel blockers, osmotic lysis – cell-based, P. falciparum Indochina, OD700, 18 h, primary screen (AID 1157). The conditions noted are these: P. falciparum Indochina infected erythrocytes, osmotic lysis OD700, 18 h; higher = more signal, called active from +8 up or from −8 down.
Assay [7] in a line: S6 kinase pathway phospho-S6 level changes – cell-based, A549, cytoblot, luminescence, serum-stimulated, primary screen (AID 1158).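 Also: serum-stimulated A549 lung adenocarcinoma cells; signal is phosphorylated S6 detected by cytoblot immunostaining with HRP secondary.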 Particulars: 5 h, higher = more signal.
Assay [8] concerns the target NADPH oxidase 2 (Homo sapiens) (UniProt P04839). Nature of the assay: compounds shifting NOX2 Amplex Red fluorescence – cell-based, HEK293-NOX2, PMA-stimulated, NOX inhibitor project, primary screen (AID 1159). Also: test concentration not given here. The conditions noted are these: 45 min, higher = more signal, called active from +8 up or from −8 down.
In assay [9] the target is NADPH oxidase 4 (Homo sapiens) (UniProt Q9NPH5). Nature of the assay: compounds shifting NOX4 Amplex Red fluorescence – cell-based, HEK293-NOX4, tetracycline-induced, NOX inhibitor project, primary screen (AID 1160). The conditions noted are these: HEK293-NOX4, Amplex Red H2O2 fluorescence, 45 min; higher = more signal, called active from +8 up or from −8 down.
Sequence of NADPH oxidase 4 (Homo sapiens) (Q9NPH5 whole entry, looked up): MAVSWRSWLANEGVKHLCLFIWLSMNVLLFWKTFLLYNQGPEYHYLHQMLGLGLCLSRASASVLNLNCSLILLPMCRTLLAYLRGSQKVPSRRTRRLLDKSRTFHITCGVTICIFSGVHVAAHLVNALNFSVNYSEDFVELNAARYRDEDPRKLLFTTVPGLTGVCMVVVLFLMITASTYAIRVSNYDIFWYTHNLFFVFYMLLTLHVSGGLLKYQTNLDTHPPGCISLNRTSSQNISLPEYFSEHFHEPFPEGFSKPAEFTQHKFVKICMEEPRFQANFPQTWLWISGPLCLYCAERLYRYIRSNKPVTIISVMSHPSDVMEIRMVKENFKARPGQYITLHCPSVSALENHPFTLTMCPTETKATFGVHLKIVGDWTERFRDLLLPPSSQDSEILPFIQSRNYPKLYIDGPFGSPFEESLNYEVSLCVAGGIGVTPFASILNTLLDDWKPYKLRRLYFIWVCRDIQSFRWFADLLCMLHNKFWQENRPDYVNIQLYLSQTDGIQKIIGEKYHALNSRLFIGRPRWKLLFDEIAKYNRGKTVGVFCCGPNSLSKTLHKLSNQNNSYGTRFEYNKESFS
The target of assay [10] is NADPH oxidase 5 (Homo sapiens) (UniProt Q96PH1). Briefly: compounds shifting NOX5 Amplex Red fluorescence – cell-based, HEK293-NOX5, NOX inhibitor project, primary screen (AID 1161). Particulars: HEK293-NOX5, ionomycin, 45 min, higher = more signal.
Sequence of NADPH oxidase 5 (Homo sapiens) (Q96PH1 whole entry, looked up): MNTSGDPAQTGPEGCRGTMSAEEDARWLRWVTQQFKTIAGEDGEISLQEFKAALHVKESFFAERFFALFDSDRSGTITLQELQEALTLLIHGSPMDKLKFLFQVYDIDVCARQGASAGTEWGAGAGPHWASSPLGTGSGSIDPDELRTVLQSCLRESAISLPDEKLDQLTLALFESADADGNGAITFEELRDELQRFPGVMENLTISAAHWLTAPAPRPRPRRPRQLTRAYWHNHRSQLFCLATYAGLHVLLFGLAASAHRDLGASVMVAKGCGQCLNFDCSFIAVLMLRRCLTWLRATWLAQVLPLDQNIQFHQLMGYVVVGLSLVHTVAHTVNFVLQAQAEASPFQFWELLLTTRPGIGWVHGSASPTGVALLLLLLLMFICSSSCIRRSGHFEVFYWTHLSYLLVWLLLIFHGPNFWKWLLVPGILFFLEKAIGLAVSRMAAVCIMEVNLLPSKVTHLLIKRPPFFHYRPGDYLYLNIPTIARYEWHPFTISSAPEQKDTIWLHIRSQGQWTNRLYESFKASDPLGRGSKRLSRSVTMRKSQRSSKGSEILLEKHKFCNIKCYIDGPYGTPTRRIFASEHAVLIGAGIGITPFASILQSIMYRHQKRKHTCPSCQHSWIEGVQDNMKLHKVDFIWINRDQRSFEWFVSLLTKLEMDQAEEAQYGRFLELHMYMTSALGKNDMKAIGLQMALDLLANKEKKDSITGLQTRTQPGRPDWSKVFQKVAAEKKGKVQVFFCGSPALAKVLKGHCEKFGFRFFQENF

Where “and” joins values, the source holds several entries; their conditions need not be identical. Equal entries are not always repeated. Calls of active or inactive are those of the source.

Sequence of NADPH oxidase 2 (Homo sapiens) (P04839 whole entry, looked up): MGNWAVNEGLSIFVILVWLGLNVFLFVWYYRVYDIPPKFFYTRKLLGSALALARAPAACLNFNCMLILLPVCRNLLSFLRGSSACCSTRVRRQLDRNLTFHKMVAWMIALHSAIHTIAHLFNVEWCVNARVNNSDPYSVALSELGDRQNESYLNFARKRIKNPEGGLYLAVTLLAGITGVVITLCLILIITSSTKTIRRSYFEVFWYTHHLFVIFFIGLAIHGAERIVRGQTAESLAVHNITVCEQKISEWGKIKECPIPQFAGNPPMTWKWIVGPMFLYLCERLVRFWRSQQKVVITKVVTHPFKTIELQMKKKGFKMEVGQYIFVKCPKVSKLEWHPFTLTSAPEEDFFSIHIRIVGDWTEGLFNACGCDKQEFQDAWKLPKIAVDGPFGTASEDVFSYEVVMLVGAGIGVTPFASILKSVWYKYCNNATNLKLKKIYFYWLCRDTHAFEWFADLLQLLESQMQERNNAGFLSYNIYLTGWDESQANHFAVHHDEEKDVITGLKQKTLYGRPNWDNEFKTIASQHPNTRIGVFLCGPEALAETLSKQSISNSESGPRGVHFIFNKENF

`C=C[C@H](C)[C@H](O)c1ccc(O)c2ccccc12`: the z-score in assay [1] is 2.14 (inactive) and 2.25 (inactive); in [3] it was 0.656 (inactive) and 0.845 (inactive); in assay [4] it was -0.627 (inactive) and -0.531 (inactive); in assay [5] it was -0.984 (inactive) and -0.529 (inactive); in assay [6] it was -0.408 (inactive) and -1.21 (inactive); in assay [7] it was 1.13 and 0.885. Besides, the z-score is -5.4 (inactive) and -5.09 (inactive) in assay [8]; -0.841 (inactive) and -0.878 (inactive) in assay [9]; 0.582 and 1.17 in assay [10]. Moreover, the composite z-score in assay [2] was -0.31 and -0.201.

On to `CC(C)N1CC=CC23O[C@@H]4C=CCCOC(=O)C4[C@H]2C(=O)N(C(C)CO)[C@@H]3C1=O` (stereo not given in full), for which the z-score was 2.39 (inactive) and 2.01 (inactive) in [1]; 0.339 (inactive) and 1.47 (inactive) in [3]; -0.917 (inactive) and -0.564 (inactive) in assay [4]; -0.0544 (inactive) and 0.331 (inactive) in [5]; -1.54 (inactive) and -0.97 (inactive) in assay [6]; 0.22 and -0.109 in assay [7]. The z-score was 1.94 (inactive) and 1.59 (inactive) in assay [8]; 0.808 (inactive) and 0.594 (inactive) in assay [9]; 2.17 and 1.76 in assay [10]. In addition, the composite z-score in assay [2] was 0.0004 and -0.147.

With `C[N+](C)(C)CCCCCCNC(=O)[C@H]1C[C@H]2C(=O)N[C@@H](CCCC[N+](C)(C)C)C(=O)N2[C@H]1c1cccc(OCCO)c1`, the z-score is 1.06 (inactive) and -0.391 (inactive) in assay [1]; 3.2 (inactive) and 3.03 (inactive) in [3]; 1.03 (inactive) and 1.07 (inactive) in assay [4]; 0.0478 (inactive) and -2.4 (inactive) in assay [5]; 0.448 (inactive) and 0.301 (inactive) in assay [6]; -0.0981 and -0.617 in assay [7]. Also, the z-score is -0.142 (inactive) and -0.0849 (inactive) in [8]; 0.566 (inactive) and 0.746 (inactive) in assay [9]; 0.749 and 0.86 in assay [10]. Moreover, the composite z-score in [2] was 0.212 and 1.06.

Take `C[C@@H](c1ccccc1)N1C(=O)[C@H]2[C@H]3[C@H](O)[C@H](O)CC(=O)[C@@H]3CC[C@H]2C1=O`: the z-score in assay [1] is 0.212 (inactive); in assay [3], 0.207 (inactive); in assay [4] it was -1.39 (inactive); in assay [5], 0.279 (inactive); in [6], -1.63 (inactive); in assay [7] it was 0.732. In addition, the z-score in assay [8] was -0.0197 (inactive); in [9] it was 0.237 (inactive); in assay [10], 0.776. Moreover, the composite z-score in assay [2] was -0.229.

As to `COC(=O)CC=C[C@@H](C)[C@@H](CO)NS(=O)(=O)c1ccc(C)cc1`, the z-score in assay [1] was -0.242 (inactive) and 0.0668 (inactive); in assay [3], -0.577 (inactive) and 5.54 (inactive); in assay [4] it was -0.08 (inactive) and 1.47 (inactive); in [5], 0.245 (inactive) and 0.644 (inactive); in [6], -0.145 (inactive) and 1.05 (inactive); in assay [7], -0.244 and 0.392. Moreover, the z-score is -0.132 (inactive) and 0.154 (inactive) in [8]; -0.00804 (inactive) and 0.453 (inactive) in assay [9]; -0.00181 and 0.301 in [10]. Also, the composite z-score in assay [2] was -0.0971 and -0.148.

For the compound `COC(=O)C1=C(C)N(Cc2ccccc2)[C@]23O[C@](C(=O)OC)(C(=O)N2[C@@H]1c1ccccc1)[C@H]1C(=O)N(c2ccccc2)C(=O)[C@H]13`, the z-score in assay [1] was -0.371 (inactive) and 0.644 (inactive); in assay [3], 0.729 (inactive) and 0.997 (inactive); in assay [4], 0.626 (inactive) and -1.04 (inactive); in assay [5], 1.17 (inactive) and 2.21 (inactive); in assay [6], -0.0207 (inactive) and -1.23 (inactive); in assay [7], -0.103 and 0.506. The z-score in assay [8] is 0.983 (inactive) and 0.108 (inactive); in assay [9], 0.632 (inactive) and 1.27 (inactive); in assay [10], 1.07 and 0.999. The composite z-score in [2] is -0.139 and -0.0046.

As to `COC(=O)C1=C(C)N(Cc2ccccc2)[C@]23O[C@](C(=O)OC)(C(=O)N2[C@@H]1c1ccccc1)[C@H]1CCCC(=O)[C@H]13`, the z-score is 0.0211 (inactive) and -0.587 (inactive) in assay [1]; 1.12 (inactive) and 0.466 (inactive) in assay [3]; 0.314 (inactive) and 0.0982 (inactive) in assay [4]; 0.0988 (inactive) and 0.882 (inactive) in [5]; 0.0037 (inactive) and -1.37 (inactive) in assay [6]; -0.0731 and 2.28 in [7]. The z-score in assay [8] was -2.97 (inactive) and -0.233 (inactive); in [9], 0.743 (inactive) and 0.178 (inactive); in assay [10], 0.244 and -0.624. In addition, the composite z-score in [2] is -0.0559 and 0.101.

`C=CCN(C(=O)C(c1cccs1)N(CCOCCO)C(=O)/C=C\C(=O)O)c1ccc(OC)cc1` (stereo not given): the z-score was 3.55 (inactive) and 2.87 (inactive) in assay [1]; 0.195 (inactive) and -0.888 (inactive) in assay [3]; -0.567 (inactive) and -0.967 (inactive) in [4]; 0.0684 (inactive) and -1.43 (inactive) in [5]; -0.922 (inactive) and -0.842 (inactive) in assay [6]; 2.24 and 0.28 in [7]. Besides, the z-score in assay [8] was 0.118 (inactive) and -0.448 (inactive); in [9], -0.578 (inactive) and -1.19 (inactive); in assay [10], -0.0456 and 0.0347. For the same compound, the composite z-score in [2] is -0.262 and -0.142.

The values above are taken from PubChem BioAssay.
